Source: PubChem (National Center for Advancing Translational Sciences (NCATS))
Only some compounds are listed: those with a hit (about 10% of all), similar ones and a draw of the others.
Luciferase inh = Photinus pyralis luciferase inhibition; actives 2.5% (n = 76,000); AID 1347043; purified P. pyralis luciferase, luminescence, biochemical; Potency, µM (titrated, usually from 115 µM), hits mostly inhibitors; P08659; note: nearly all actives have a fitted effect of over 65% in size
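Inhibitors were tested against purified firefly luciferase in a biochemical, low-substrate format (both substrates at 10uM) and luminescence measured with a CCD imager.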
GPT2 inh = inhibitors of human GPT2 alanine aminotransferase. Potency, µM (titrated, usually from 57.7 µM), inactives show at the top dose activity change, negative = inhibition, most hits filed as inhibitors. actives 0.25% (n = 100,000). Recombinant GPT2, coupled pyruvate oxidase/HRP Amplex Red fluorescence; note: nearly all actives have a fitted effect of over 60% in size
Target sequence (Q8TD30 whole entry, looked up): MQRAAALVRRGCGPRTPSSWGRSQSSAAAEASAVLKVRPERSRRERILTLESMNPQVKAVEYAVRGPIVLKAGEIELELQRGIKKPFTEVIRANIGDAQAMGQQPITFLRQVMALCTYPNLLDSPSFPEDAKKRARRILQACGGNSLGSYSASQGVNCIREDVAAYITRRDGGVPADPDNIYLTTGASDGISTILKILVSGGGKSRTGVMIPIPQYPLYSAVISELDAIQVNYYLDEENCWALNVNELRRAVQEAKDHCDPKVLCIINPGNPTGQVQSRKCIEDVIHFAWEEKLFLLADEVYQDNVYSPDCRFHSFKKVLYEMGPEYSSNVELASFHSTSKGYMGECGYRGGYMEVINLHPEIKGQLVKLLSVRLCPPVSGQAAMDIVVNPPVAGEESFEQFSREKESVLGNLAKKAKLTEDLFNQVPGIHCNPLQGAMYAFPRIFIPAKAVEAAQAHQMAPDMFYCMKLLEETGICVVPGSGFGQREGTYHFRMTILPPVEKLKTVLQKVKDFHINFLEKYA
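Recombinant GPT2 (10ng/uL) with 250uM a-KG and 2mM L-alanine, 30 min at room temperature, in HEPES pH 7.5 buffer. Pyruvate detected by pyruvate oxidase/HRP/Amplex Red fluorescence after 30 min in the dark; AOA (50uM) as positive control.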
HEK cytotox = HEK 293 cell cytotoxicity | Potency, µM (series often up to 115 µM), for the others: top-dose activity change, negative = cytotoxicity, most hits filed as inhibitors | HEK 293 viability, ATP luminescence (CellTiter-Glo), 48-72 h | actives 6.6% (n = 94,000) | AID 1345083; note: nearly all actives have a fitted effect of over 60% in size
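HEK 293 seeded at 250 cells/well receive compound via pintool. After 48 or 72 hr at 37 degree Celsius, 5% CO2 and 95% humidity, CellTiter-Glo is dispensed and luminescence read following 10 min at room temperature.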
NPR1 antag = human Npr1 receptor antagonism. P16066. HEK293 hNpr1 GloSensor cGMP, ANP-stimulated luminescence. Potency, µM (highest dose often 46.3 µM), inactives show at the top dose activity change, negative = inhibition, actives largely listed as inhibitors. actives 1.6% (n = 76,000); calls by dose curve; note: nearly all actives have a fitted effect of over 60% in size
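Compound pre-incubated 30 min at room temperature on GloSensor-loaded HEK293 cells stably carrying hNpr1 and the pGS-40F cGMP biosensor. Stimulation uses hNppA at 0.1 nM final; luminescence is taken at baseline and 20 min post-agonist.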
3T3 cytotox = cytotoxic compounds in NIH 3T3 cells. NIH 3T3 viability, CellTiter-Glo ATP luminescence, 48-72 h. Potency, µM (highest dose often 96.7 µM), for the others: at the highest dose activity change, negative = cytotoxicity, actives largely listed as inhibitors. actives 4.3% (n = 94,000). AID 1345082; note: nearly all actives have a fitted effect of over 55% in size
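Mouse fibroblast NIH 3T3 cells, 400 per well, received compound via pintool and were incubated for 48 or 72 hr prior to CellTiter-Glo ATP luminescence measurement.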
The depositor's hits bear a star; [ ] = remark or other dose. Unless noted, calls come from the whole dose curve; as a rule, active = well fitted curve in the direction sought with a large enough effect; inconclusive = small, poorly fitted or top-dose-only effect, or another doubt; inactive = no such curve, though single readings can be large; an effect the other way counts as inactive or inconclusive. % is set by controls: 0 for no effect and ±100 for the full control effect; potency is the fitted concentration of half-maximal effect.

COc1ccc(CCNC(=O)c2nc3sccn3c2-c2ccc(C)cc2)cc1 was read as GPT2 inh 2%[88.5 µM], HEK cytotox inconclusive and 3T3 cytotox 22µM*.
For O=C(c1cccs1)N1Cc2[nH]cnc2C[C@H]1c1nc(-c2ccc3ccccc3c2)no1 the results were Luciferase inh 28µM*, GPT2 inh -13%[88.5 µM], HEK cytotox -23%[172 µM], NPR1 antag -1%[70.6 µM] and 3T3 cytotox inconclusive.
`Cc1noc(C)c1CC(=O)NC1CCc2nnc(C3CC3)n2CC1` (stereo not given) gave Luciferase inh inactive, GPT2 inh 0%, HEK cytotox -22%, NPR1 antag 9% and 3T3 cytotox -1%.
For CCCNC(=O)c1coc(COc2ccc3c(c2)C(c2ccc(C)cc2)N(C(=O)C2CC2)CC3)n1 (stereo not given) the results were Luciferase inh inactive, GPT2 inh -3%, HEK cytotox inconclusive, NPR1 antag -8% and 3T3 cytotox inconclusive.
Screening O=C1CCN(CC(O)COc2ccccc2)c2ccccc2CN1C1CC1 (stereo not given) returned HEK cytotox 40µM* and 3T3 cytotox inconclusive.
Screening CCCNC(=O)c1coc(COc2ccc3c(c2)C(c2cccc(C)c2)N(C(=O)C2CC2)CC3)n1 (stereo not given) returned Luciferase inh inactive, GPT2 inh inactive, HEK cytotox 13µM*, NPR1 antag inconclusive and 3T3 cytotox inconclusive.
Screening O=C(NCc1cccc(-c2ccccc2)c1)C1CC(=O)N(C2CC2)C1 (stereo not given) returned Luciferase inh inactive, GPT2 inh inactive, HEK cytotox -33%, NPR1 antag 0% and 3T3 cytotox -36%.
For O=C(NCCN1CCCCC1)c1ccc(-c2ccc(N3CCCCC3)nc2)cc1 the results were Luciferase inh inconclusive, GPT2 inh inactive, HEK cytotox inconclusive, NPR1 antag -3% and 3T3 cytotox 20µM*.
Screening CCc1cccc2c(C(CC(=O)N3CCCCC3)c3cccc(C)c3)c[nH]c12 (stereo not given) returned Luciferase inh inactive, GPT2 inh inactive, HEK cytotox inconclusive, NPR1 antag -6% and 3T3 cytotox -30%.
For COc1cc(NC(=O)c2cc3c(=O)[nH]c(C)cn3n2)cc(OC)c1OC the results were Luciferase inh inconclusive, GPT2 inh -15%, HEK cytotox -29%, NPR1 antag -1% and 3T3 cytotox inconclusive.
Screening COc1ccc(C2(C(=O)N3c4ccccc4CC3c3noc(C4CCOCC4)n3)CC2)cc1 (stereo not given) returned Luciferase inh 25µM*, GPT2 inh -9%, HEK cytotox inconclusive, NPR1 antag -4% and 3T3 cytotox inconclusive.
`CC(C)N1C[C@H](C(=O)NCCc2ccccc2)[C@H](C(=O)O)C1` gave Luciferase inh inactive, GPT2 inh 0%, HEK cytotox inactive, NPR1 antag 4% and 3T3 cytotox -3%.
`COc1cccc(C(=O)N2CCC(N3C[C@H](O)C[C@H]3C(=O)NCc3cc(F)ccc3F)CC2)c1` gave Luciferase inh inactive, GPT2 inh inactive, HEK cytotox -9%, NPR1 antag 1% and 3T3 cytotox -9%.
CC(C)c1noc([C@@H]2C[C@@H](O)CN2Cc2cc3ccccc3o2)n1 was read as Luciferase inh inactive, GPT2 inh -10%[88.5 µM], HEK cytotox -25%[172 µM], NPR1 antag -1%[70.6 µM] and 3T3 cytotox -4%[174 µM].
`O=C(CCC1CCN(C(=O)c2ccccn2)CC1)N1CCC(Cc2ccccc2)CC1` gave Luciferase inh inactive, GPT2 inh 4%, HEK cytotox inconclusive, NPR1 antag -17% and 3T3 cytotox -37%.
For Cc1cc(NC(=O)C2CCN(C(=O)c3ncn4c3COC(c3ccc(F)cc3)C4)CC2)ccc1F (stereo not given) the results were Luciferase inh 22µM*, GPT2 inh 4%, HEK cytotox -13%, NPR1 antag -4% and 3T3 cytotox -12%.
COc1ccc(CN2CC(CN[S+](=O)([O-])c3ccccc3)C3(C2)CN(c2ccccc2)C3)cc1O (stereo not given) was read as Luciferase inh inactive, GPT2 inh inactive, HEK cytotox inconclusive, NPR1 antag -11% and 3T3 cytotox 22µM*.
